PubChem BioAssay AID652141 (The Scripps Research Institute Molecular Screening Center, 2013)
Screen size: about 5,600 compounds; about 4,500 (80%) were called active. No stated cut-off is given here; in the data, active means inhibition above about 10%; inactive means the rest. So high a share suggests a set chosen from earlier hits. These entries were drawn from the full list.

experiment: inhibition of coupled GDH and TPI enzymes – biochemical, fluorescence, high throughput, artefact control for M. tuberculosis FBA inhibitor project (AID 652141); settings: GDH-TPI coupled enzyme counterscreen, at 1 µM, stronger effect = higher value

SMILES | inhibition
O=C(Nc1cccc2ccccc12)N1CCC2(CC1)OCCO2 | 93.7% (active)
Fc1ccc(COc2cccc(-c3n[nH]c(=S)o3)c2)cc1 | 137% (active)
CC(C)(C)OC(=O)NNc1c2ccccc2nc2ccccc12 | -5.25% (inactive)
Cc1cc(C)c2nc(-c3ccco3)cc(C(=O)O)c2c1 | 2.96% (inactive)
Cc1cc(OCC(=O)NCC(O)c2ccccc2)c2c(C)c(C)c(=O)oc2c1 (stereo not drawn) | 187% (active)
CC1=CC2=NC(=O)CC(C)(C(=O)N(CC(=O)NC(C)(C)C)Cc3ccccc3)N2C=C1 (stereo not drawn) | 4.57% (inactive)
C[C@H]1CN([C@@H](C)CO)C(=O)c2cc(Br)cnc2O[C@H]1CN(C)S(=O)(=O)c1cccs1 | 2.73% (inactive)
CCOC(=O)c1c(-c2ccccc2)oc2ccc(OCC(=O)NN)cc12 | 74.7% (active)
O=C(NCCN1CCOCC1)c1ccc2c(c1)N(Cc1ccc(Cl)cc1)CCS2 | 48.2% (active)
CCc1c(C)nc2cc(C)[nH]n2c1=O | 41.7% (active)
C=CCn1c(N)c(C(=O)OCC(C)C)c2nc3ccccc3nc21 | 59.2% (active)
CCOc1c2ccc(C(=O)NCc3ccc(OC(F)(F)F)cc3)cc2nn1C | 79.5% (active)
COc1ccc(-c2nc3cc(C)ccn3c2NC2CCCCC2)cc1SC1CCCCC1 | 41.2% (active)
Cc1c(Cc2ccccc2)c(=O)oc2cc(OCC(N)=O)ccc12 | 899% [above what the read-out allows, likely interference] (active)
c1ccc2c(NC3C4CC5CC(C4)CC3C5)nc(N3CCOCC3)nc2c1 (stereo not drawn) | 95.8% (active)
COCCN(CCOC)c1nc(N)c2c(N)nc3c(c2c1C#N)CC(=O)N3Cc1ccc(Cl)cc1 | 79% (active)
CC(C)(C)Nc1c(-c2cccs2)nc2ccccn12 | 114% (active)

SMILES | inhibition
CCOC(=O)c1c(-c2ccccc2)oc2ccc(OC(=O)N(C)C)cc12 | 164% (active)
CN1c2ccc(C=O)c3c(C=O)ccc(c23)N(C)C1(C)C | 19.9% (active)
CCCc1cc(=O)oc2c(C)c(OCC(=O)N3CCC(C(=O)O)CC3)ccc12 | -7.26% (inactive)
CCCC1OC23CCCCC2C(C#N)(C#N)C1(C#N)C(=N)O3 (stereo not drawn) | -5.15% (inactive)
COC(=O)COc1cc(C)cc2oc(=O)c3c(c12)CCCC3 | 105% (active)
O=C(Nc1ncc2c(n1)-c1ccccc1OC2)c1ccc(Cl)cc1 | 82.3% (active)
COc1ccc(C2CC(c3cccs3)=NN2c2ccc(F)cc2)cc1OC (stereo not drawn) | 71.1% (active)
CCCNC(=O)c1c(N)n(-c2ccc(S(N)(=O)=O)cc2)c2nc3ccccc3nc12 | 3.87% (inactive)
COc1ccc(NC(=O)CN(C)C(=O)c2cc(-c3ccc(C)o3)nc3ccccc23)cc1 | 61.4% (active)
CCN1CCc2c(C#N)c(NCc3ccccc3)nc(NCCO)c2C1 | 139% (active)
COc1ccc2oc(=O)c(C(=O)N3CCCC3)cc2c1 | 99.7% (active)
CCC(=O)Nc1c(S(=O)(=O)c2ccccc2)c2nc3ccccc3nc2n1Cc1ccccc1 | 150% (active)
N#Cc1c(N2CCCCC2)nc(N)c2c(N)nc(SCC(=O)O)cc12 | 8.17% (inactive)
Nc1ccccc1C(=O)NC1CCCCNC1=O (stereo not drawn) | 141% (active)
COC(=O)CSc1nc(C)c2ccc(OC)cc2n1 | -4.3% (inactive)
CC(C)(C)C(=O)Nc1cccc(-c2ccc[nH]2)n1 | 71% (active)
